Assay results as given in PubChem BioAssay (NCI).
The panel holds about 83,000 compounds, 20% with a hit somewhere; the sample as a whole holds those more often.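 Percent growth is the endpoint: 0 to 100 indicates growth inhibition (40 means 60% inhibition), 0 means no net growth, and negative values indicate cell death.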 Active and inactive are the calls of the source.

What follows are compounds tested on HL-60(TB) leukemia (assay: NCI-60 one-dose screen, 48 h (100 = growth as untreated, 0 = no growth, -100 = all killed)). Conditions: 10 µM unless noted.
Protocol: Growth inhibition of the HL-60(TB) human tumor cell line is measured as a screen for anti-cancer activity. Cells are grown in 96 well plates and exposed to the test compound for 48 hours. Compounds are tested at a single concentration, which is 10^-5 M for most compounds. The reported endpoint is percent growth (GI% or GIPRCNT), where numbers from 0 - 100% represent growth inhibition, and numbers from -100% - 0 represent cell death. For example, a value of 40 represents 60% growth inhibition. A value of 0 means no net growth occurred over the course of the experiment. A value of -40 indicates 40% of cells at the beginning of the experiment died by the end of the experiment. A value of -100 means all cells are dead at the end of the experiment.
NCI-60 Human Tumor Cell Lines Screen was performed using the standard one-dose NCI protocol, which is described in more detail at https://dtp.cancer.gov/discovery_development/nci-60/default.htm.
Compounds with GIPRCNT values below 10 were considered active. Activity score was based on GIPRCNT using the following formula: […]
Score is 0 for GIPRCNT values of 100 or above, 50 for GIPRCNT values of 0, and 100 for GIPRCNT values of -100.

Compound | growth
O=C(Nc1ccccc1OC(=O)c1ccccc1)c1ccccc1 | 0.315% (active)
Clc1ccc(Nc2nnc(CNc3ccccc3)c3ccccc23)cc1 | -13.4% (active)
COc1ccc(OC)c(CCn2cncc2-c2c[nH]c3cc(Br)ccc23)c1 | -9.46% (active)
C/C(=N\NC(=O)CSc1nc2ccccc2c(=O)n1Cc1ccc(S(N)(=O)=O)cc1)c1ccc(F)cc1 | 101% (inactive)
COC(=O)C(CCC(=O)CCl)N1C(=O)c2ccccc2C1=O (stereo not given) | 84.5% (inactive)
CCCC(=O)Nc1ccccc1C(=O)O | 94.1% (inactive)
C(=C\c1ccccc1)/CN1CCN(C(c2ccccc2)c2ccccc2)CC1 | 85.3% (inactive)
C[C@@H](Oc1cc(-c2cnn(C3CC4(CNC4)C3)c2)cnc1N)c1c(Cl)ccc(F)c1Cl | -1.19% (active)
COc1cc(/C=C/c2cn[nH]c2-c2ccc(C)cc2)cc(OC)c1OC | 4.76% (active)
O=C(Nc1ccc(F)cc1)Nc1ccc(Br)c(C(F)(F)F)c1 | -41.9% (active)
c1coc(CNc2c3ccccc3nc3ccccc23)c1 | 93% (inactive)
COc1ccc(NC(=O)c2cccc(C3CCc4c(cc(OC)c(OC)c4OC)O3)c2)cc1 (stereo not given) | -8.38% (active)
CCCCCCCCCCCCCCCCCC1=NCCN1C(=O)OCCO | 35.5% (inactive)
COc1ncc2cc1NS(=O)(=O)c1cccc(c1)C(=O)NCC1=CC=C(S1)c1ncnc3c1SC2=C3C | -10.8% (active)
Cc1cc(Cl)ccc1OC(C)C(=O)Nc1nnc(C2CC2)s1 (stereo not given) | 108% (inactive)
N#C/C(=C\c1ccc(-c2cc(C(F)(F)F)ccc2Cl)o1)c1nc(-c2ccco2)cs1 | 89.2% (inactive)
CC1(C)N=C(N)N=C(N)N1c1ccc(CCCCc2ccc(Cl)cc2S(=O)(=O)F)c(Cl)c1 | 15.5% (inactive)
CCOC(=O)c1c(Nc2nc3ccccc3s2)sc2c1CCC(=O)C2 | 58.7% (inactive)
CCOc1ccc(I)cc1 | 128% (inactive)
Nc1ncnc2c1C(c1ccc(Br)cc1)c1sc3c(F)cccc3c1O2 (stereo not given) | 119% (inactive)

Compound | growth
CN1CCN(Cc2ccc(NC(=O)c3cncc(C#Cc4cnccc4C#N)c3)cc2C(F)(F)F)CC1 | 24.7% (inactive)
COc1cccc(CNC(=O)c2cccc(C3CC(=O)c4c(cc(OC)c(OC)c4OC)O3)c2)c1 (stereo not given) | 43.9% (inactive)
O=S(=O)(Nc1ccccc1Cl)c1ccc(-c2cnc(C3CC3)o2)cc1 | 7.9% (active)
N#Cc1c2c(c(N)[nH]c1=O)C(=O)NC2(O)c1ccccc1 (stereo not given) | 93.8% (inactive)
COc1cc(NC(=O)c2cncnc2Nc2ccc3c(ccn3Cc3ccccn3)c2)cc(OC)c1 | 4.49% (active)
CCCCCC(C)c1ccc(O)c(C)c1 (stereo not given) | 91.4% (inactive)
N=c1sc(Cc2cc(Cl)ccc2Cl)cn1CC(=O)c1ccccc1 | 29.6% (inactive)
CN1C(=O)C2(Nc3cc(Cl)ccc3S2)c2cc(Cl)ccc21 (stereo not given) | 97.8% (inactive)
CC(=O)c1cnc2ccc(-c3cc(Cl)c(O)c(Cl)c3)nc2c1NC1CCC(CN(C)C)CC1 (stereo not given) | -14.8% [2.5 µM] (active)
Oc1cccc2ccc(N/N=C/c3cc(CN4CCOCC4)c(O)c4ncccc34)nc12 | 0.899% (active)
O=C(CC(NC(=O)OCc1ccccc1)C(=O)OCc1ccccc1)OCc1ccccc1 (stereo not given) | 126% (inactive)
CCCC(C(=O)OCC)C(C)OC(=O)OCC (stereo not given) | 87.8% (inactive)
Clc1ccc2nn3c4ccccc4c(OCCN4CCOCC4)nc3c2c1 | 81.9% (inactive)
Cn1nc(-c2ccc(Cl)cc2)nc2c(=O)n(C)c(=O)nc1-2 | -43.2% (active)
COc1ccc2nc3c(n2c1)C(=O)C(=O)c1ccccc1-3 | -48.9% (active)
Cc1nc2c(c(N3CCCc4ccccc43)n1)CCC2 | -42.3% (active)
COc1ccc(/C(=C2\O[C@@H]([C@H](O)CO)[C@H]3OC(C)(C)O[C@@H]23)c2cc(OC)c(OC)c(OC)c2)cc1O | -2.8% (active)
COc1cc(/C=C/C(=O)c2c(C)n([O-])c3cc(C)c(C)cc3[n+]2=O)cc(OC)c1OC | 32.9% (inactive)
Cc1cc2c(-c3nc4ccccc4n3C)c(O)c(O)cc2c(O)c1-c1c(C)cc2c(-c3nc4ccccc4n3C)c(O)c(O)cc2c1O | 76.7% (inactive)
O=C(O)c1ccc(-n2cc(/C=N/Nc3ccccc3F)c(-c3ccc(O)cc3)n2)cc1 | 45% (inactive)
